DT40 TDP1 no CPT = qHTS for Inhibitors of human tyrosyl-DNA phosphodiesterase 1 (TDP1): qHTS in cells in absence of CPT. 420,000 tested, 15% active. Potency, µM (highest dose often 46.2 µM), usual class: inhibitors. DT40 Tdp1-/- hTDP1 cells, no CPT, ATP luminescence, 48 h; also: nearly all actives have a fitted effect of over 55% in size
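Camptothecin absent (DMSO only). Human TDP1-complemented DT40 knockout cells, 400 cells/well, 37 °C for minimum 48 hr; ATP measured via CellTiter-Glo, 30 min dark incubation, luminescence.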
DT40 TDP1 CPT = DT40-hTDP1 cell growth loss with CPT. AID 686979. chicken DT40 Tdp1-/-;hTDP1 cells + 20 nM CPT, ATP luminescence, 48 h. 420,000 tested, 12% active. Potency, µM (series often up to 46.2 µM), most hits filed as inhibitors; also: nearly all actives have a fitted effect of over 55% in size
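Cell growth measured by CellTiter-Glo luminescence after a minimum 48 h, 37 C compound exposure with 20 nM CPT in Tdp1-knockout DT40 cells stably expressing hTDP1, seeded 400/well; qHTS titration format.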
TGFb SMAD3 inh = TGF-b pathway inhibition | HepG2 CAGA-GFP TGF-b/SMAD3 reporter, GFP fluorescence, 18 h; TGF-beta stimulated, 500 pg/mL final | Potency, µM (series often up to 46.1 µM), hits mostly inhibitors | 410,000 tested, 1.2% active | AID 588855; also: nearly all actives have a fitted effect of over 65% in size
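Inhibition of TGF-beta-driven CAGA-GFP reporter expression in HEPG2 cells is measured by cellular GFP fluorescence after 18 h stimulation with 500 pg/mL recombinant TGF-beta in 1% FBS medium at 37 degrees C.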
IL-1B inflam inh = blocks inflammasome-driven IL-1 beta release; AID 743279; THP-1 LPS/ATP IL-1B secretion, AlphaLISA, 16 h; active compounds read low; 360,000 tested, 4.7% active; activity change, % at 57.5 µM; in the data active = activity change below about -50%; inconclusive = mostly about -30% to -49%
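THP-1 cells pretreated 1 hr with compounds (up to 57.5 uM final), then stimulated with LPS (250 ng/mL final) plus ATP (1.25 mM final); secreted IL-1B measured by AlphaLISA after 16 hr, decreased signal indicating inhibition.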
TDP1 inh = inhibitors of human tyrosyl-DNA phosphodiesterase TDP1; Q9NUW8; recombinant TDP1, AlphaScreen DNA substrate cleavage; 350,000 tested, 0.28% active; Potency, µM (titrated, usually from 130 µM), most hits filed as inhibitors; also: nearly all actives have a fitted effect of over 40% in size
Target sequence (Q9NUW8 whole entry, looked up): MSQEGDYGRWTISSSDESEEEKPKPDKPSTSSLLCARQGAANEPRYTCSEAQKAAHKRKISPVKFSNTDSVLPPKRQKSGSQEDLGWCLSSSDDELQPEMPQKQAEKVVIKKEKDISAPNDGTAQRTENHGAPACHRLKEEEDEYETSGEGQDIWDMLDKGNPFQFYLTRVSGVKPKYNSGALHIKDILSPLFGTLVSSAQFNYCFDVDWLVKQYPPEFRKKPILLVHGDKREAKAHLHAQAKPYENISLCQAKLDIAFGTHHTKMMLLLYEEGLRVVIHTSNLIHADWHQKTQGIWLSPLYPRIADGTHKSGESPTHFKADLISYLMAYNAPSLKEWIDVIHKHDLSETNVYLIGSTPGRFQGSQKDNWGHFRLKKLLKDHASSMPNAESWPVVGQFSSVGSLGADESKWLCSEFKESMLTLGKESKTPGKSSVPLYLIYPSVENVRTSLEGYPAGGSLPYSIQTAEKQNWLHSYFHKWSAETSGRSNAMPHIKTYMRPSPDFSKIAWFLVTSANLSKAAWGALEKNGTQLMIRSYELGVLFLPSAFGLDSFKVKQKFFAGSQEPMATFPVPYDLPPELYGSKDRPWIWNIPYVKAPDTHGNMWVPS
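Tdp1 1 nM final; 15 min RT w/ cpd; substrate 15 nM, 5 min; beads 10 ug/ml, 10 min; AlphaScreen read. Neg ctrl: no enzyme.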
HepG2 tox = counter-screen for TGF-b inhibitors: cytotoxicity in HepG2 cells. AID 588856. HepG2 CAGA-GFP viability, ATP luminescence, 18 h. 410,000 tested, 0.76% active. Potency, µM (titrated, usually from 46.1 µM), hits mostly cytotoxic
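CellTiter-Glo luminescence gave cytotoxicity after 18 hours at 37 degrees C. The cells were HepG2 CAGA-GFP in 1% FBS DMEM, stimulated with 500 pg/mL TGF-beta after compound addition. %Activity was normalised to no-cell wells (complete cell-killing) and DMSO (no toxicity), and curves were fitted and classified.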
Numbers stand for hits; i = inactive; ? = inconclusive; nt = no result given. An excerpt weighted towards active compounds, which were near 19% of everything screened. Unless noted, calls follow the shape of the dose curve; as a rule, active = well fitted curve in the direction sought with a large enough effect; inconclusive = small, poorly fitted or top-dose-only effect, or another doubt; inactive = no such curve, though single readings can be large; an effect the other way counts as inactive or inconclusive.

SMILES | DT40 TDP1 no CPT | DT40 TDP1 CPT | TGFb SMAD3 inh | IL-1B inflam inh | TDP1 inh | HepG2 tox
CCN=C1SC(CC(=O)Nc2ccccc2)C(=O)N1CC (centres undefined) | i | i | ? | i | i | i
Cc1cc(N2CCN(C)CC2)nc2ccc(NC(=O)Nc3ccc(Cl)cc3)cc12 | ? | ? | i | nt | i | i
COc1ccc(CCN2C(=O)c3[nH]nc(-c4ccccc4O)c3C2c2ccc(O)c(OC)c2)cc1 (centres undefined) | ? | ? | ? | nt | i | i
Cc1ccc(C2=NN(C(=S)Nc3ccccc3)C(c3ccco3)C2)cc1 (centres undefined) | ? | ? | i | i | i | i
CCN(CC)c1ccc(CN(C(=O)c2cc(=O)c3ccccc3o2)C2CCS(=O)(=O)C2)cc1 (centres undefined) | ? | 16.4µM | i | nt | i | i
Cc1ccsc1-c1nc(C(N)=O)c2[nH]c(=O)n(-c3ccc(Cl)cc3)c2n1 | 4.1µM | 5.8µM | i | i | i | i
O=C1C(=NO)C(c2ccccc2)Oc2ccccc21 (centres undefined) | i | i | i | -90 | nt | i
Clc1ccccc1Cc1cn2cc(-c3ccccc3)nc2s1 | ? | ? | i | nt | i | i
CCCc1c(C(=O)N/N=C(\C)c2ccc(CC(C)C)cc2)nnn1-c1nonc1N | 6.5µM | 12µM | i | i | nt | i
O=C(c1cccc(S(=O)(=O)NCc2ccccc2)c1)N1CCN(c2ccccc2Cl)CC1 | ? | 14.6µM | ? | i | nt | i
CCC(=O)N1CCc2cc(Br)cc(S(=O)(=O)CCC(=O)N(CC)CC)c21 | i | i | i | i | i | i
O=C(Nc1ccc(Cl)cc1F)c1cccc2ccccc12 | ? | ? | i | i | nt | i
Cc1ccc(NC(=O)CN2C(=O)COc3ccc(S(=O)(=O)Nc4ccccc4)cc32)c(C)c1 | ? | ? | ? | nt | i | i
CC(C)(C)N1C(=O)[C@H]2[C@@H](c3ccc(Br)cc3)N3C(=O)N(c4ccc(Br)cc4)C(=O)[C@@]3(Cc3ccccc3)[C@H]2C1=O | ? | 21µM | i | i | nt | i
Nc1nc(Nc2ccccc2)nc2c1ncn2[C@@H]1O[C@H](CO)[C@H](O)[C@H]1O | nt | nt | nt | nt | i | nt
CC(C)NC(=O)c1ccc2c(c1)N(CC(=O)Nc1ccccc1F)C(=O)C(C)(C)O2 | i | i | i | i | i | i
COc1ccc(NC(=O)Cn2c(=O)n(CCc3ccccc3)c(=O)c3ccccc32)cc1 | ? | i | i | nt | i | i
COCCCN1C(=O)c2[nH]nc(-c3ccccc3O)c2C1c1ccc(OC)cc1 (centres undefined) | 29µM | 16µM | i | nt | i | i
CCCCCc1cc(=O)oc2c(C(CCN3CCCC(C)C3)c3ccc(OC)cc3)c(OC)cc(OC)c12 (centres undefined) | 23µM | ? | ? | -54 | nt | 11µM
CCOC(=O)C1(Cc2cccc(OC)c2)CCN(Cc2cc(OC)ccc2OC)CC1 | 16µM | ? | ? | -67 | i | i
CCC[C@@H]1CCCC/C=C\CCCC(=O)OCCN1C(=O)OC(C)(C)C | ? | ? | i | i | i | i
Cc1ccc(C(=O)NC(=S)Nc2ccccc2N2CCOCC2)cc1C | ? | 26µM | i | i | i | i
COc1ccc(S(=O)(=O)NCCOc2ccccc2)cc1-n1cnnn1 | i | i | i | -50 | i | i
CC(=NO)C1CCC2C3CCC4=CC(=NO)CCC4(C)C3C(=O)CC12C (centres undefined) | 16µM | 13µM | i | i | nt | i
CCN(CC)S(=O)(=O)c1ccc(/C=C/C(=O)Nc2ccc(N3CCOCC3)cc2)cc1 | 20.6µM | ? | i | i | i | i
SMILES | DT40 TDP1 no CPT | DT40 TDP1 CPT | TGFb SMAD3 inh | IL-1B inflam inh | TDP1 inh | HepG2 tox
CCOCCn1c(=NC(=O)CSCC(=O)Nc2cc(C)on2)sc2cc(OC)ccc21 | i | i | i | i | i | i
COc1ccc(NC(=O)N(CCCN(C)C)Cc2cc3cc(OC)ccc3[nH]c2=O)cc1 | i | ? | i | i | i | i
CC(NC(=O)C1CCOCC1)c1nnc2n1CCN(Cc1ccc(F)cc1)CC2 (centres undefined) | i | i | nt | nt | nt | nt
COc1ccc(C(=O)Nc2ccc(S(=O)(=O)Nc3cc(C)nc(C)n3)cc2)c(OC)c1 | 23µM | 21µM | i | i | i | i
CCc1cc2ccccc2nc1Cl | i | i | i | i | i | i
COC(=O)Cn1c(=NC(=O)C2COc3ccccc3O2)sc2cc(S(N)(=O)=O)ccc21 (centres undefined) | 18µM | ? | i | -52 | i | i
CCC[C@H]1COCCS(=O)(=O)N1Cc1ccc(Br)cc1 | 11.2µM | ? | ? | nt | nt | i
O=C(Nc1ccccc1)Nc1ccc(Nc2ccccc2)cc1 | 7.3µM | ? | i | i | nt | i
Cc1c(N2C(=O)c3cccc4cccc(c34)C2=O)c(=O)n(-c2ccccc2)n1C | i | i | i | i | i | i
CCCCCn1c(CCCNC(=O)c2ccc(Cl)cc2)nc2ccccc21 | 16.4µM | ? | ? | nt | i | i
CC(C)Nc1nnc(SCC(=O)Nc2ccc3c(c2)C(=O)c2ccccc2C3=O)s1 | 18µM | ? | i | i | i | i
COc1cccc(-c2ccc3ncnc(NC4CCNCC4)c3c2)c1 | 13µM | ? | nt | nt | i | nt
O=C1C2C3C=CC(c4ccccc4)(C2C(=O)N1c1cccc(Cl)c1)C1C(=O)N(c2cccc(Cl)c2)C(=O)C31 (centres undefined) | 15µM | 15µM | ? | i | i | i
CCOc1ccc(-c2nc(-c3ccccc3)c(-c3ccccc3)[nH]2)cc1OCC | 18µM | 21µM | i | nt | i | i
Cc1ccccc1Oc1nc2c(C)cccn2c(=O)c1/C=C(\C#N)C(=O)NC1CCS(=O)(=O)C1 (centres undefined) | 20.6µM | 11.6µM | ? | -96.7 | i | 6.31µM
Cc1ccc(C)c(OC(=O)CSc2nnc(-c3ccc4c(c3)OCO4)o2)c1 | i | i | i | nt | i | i
O=C(NC1=NN(c2ccccc2)CC1)Nc1ccccc1F | ? | ? | i | i | i | i
C[C@]12c3[nH]c4ccc(Cl)cc4c3CCN1C(=O)[C@@H](CC(=O)NCC13CC4CC(CC(C4)C1)C3)C[C@@H]2C(=O)N1CCCCC1 | 16µM | 16µM | i | -60 | i | i
Cc1ccc(CNC(=O)CCCn2c(=O)[nH]c3ccc(Br)cc3c2=O)cc1 | i | i | i | nt | i | i
COc1ccccc1NC(=O)CSc1nc2[nH]ncc2c(=O)[nH]1 | i | i | i | i | i | i
Cc1ccc2[nH]c(=O)c(CN(Cc3cccnc3)C(=S)NCCCN(C)C)cc2c1 | i | i | i | i | i | i
Cc1cc(=O)[nH]c(Nc2cccc(C(F)(F)F)c2)n1 | 23µM | ? | ? | i | i | i
CC(C)OCCCNC(=O)c1cc(-c2cccs2)nc2ccccc12 | ? | 16µM | i | i | nt | i
O=C(CSc1nc2ccccc2c(=O)n1-c1ccccc1Cl)NCC1CCCO1 (centres undefined) | i | i | i | i | i | i
